From ChEMBL document CHEMBL1961873, “Compounds: GSK PKIS; Assays: Nanosyn kinase panel” (2012) come the findings set out here.

The target of experiment [1] is T1, 3-phosphoinositide-dependent protein kinase 1 (Homo sapiens) (UniProt O15530).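 Note: values are mean inhibition of PDK1.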
T1 sequence (whole entry): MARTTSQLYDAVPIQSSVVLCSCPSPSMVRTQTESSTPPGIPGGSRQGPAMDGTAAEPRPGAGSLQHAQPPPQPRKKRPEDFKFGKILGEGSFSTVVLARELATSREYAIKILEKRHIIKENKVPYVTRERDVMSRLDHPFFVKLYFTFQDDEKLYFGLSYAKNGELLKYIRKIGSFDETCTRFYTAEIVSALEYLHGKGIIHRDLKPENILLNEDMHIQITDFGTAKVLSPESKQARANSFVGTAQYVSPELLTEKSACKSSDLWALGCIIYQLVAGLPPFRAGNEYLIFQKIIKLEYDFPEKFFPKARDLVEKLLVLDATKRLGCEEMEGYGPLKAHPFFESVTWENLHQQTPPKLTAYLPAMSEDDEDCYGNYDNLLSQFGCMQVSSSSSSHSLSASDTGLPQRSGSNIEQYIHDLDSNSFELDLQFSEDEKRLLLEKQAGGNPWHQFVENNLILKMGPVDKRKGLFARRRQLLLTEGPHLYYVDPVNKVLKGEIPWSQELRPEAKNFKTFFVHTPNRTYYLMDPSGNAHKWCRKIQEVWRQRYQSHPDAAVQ
As to conditions: at 0.1 µM.

The target in experiment [2] is cAMP-dependent protein kinase catalytic subunit alpha (Homo sapiens) (UniProt P17612). As to conditions: at 0.1 µM.
The target is the same in experiment [3]. The note with it: at 1 µM.
Experiment [4] deals with Protein kinase C alpha type (Homo sapiens) (UniProt P17252). As to conditions: at 0.1 µM.
Experiment [5] has the same target. The note with it: at 1 µM.
Experiment [6] has as its target Protein kinase C beta type (Homo sapiens) (UniProt P05771). The note with it: at 0.1 µM.
Experiment [7] shares this target. The note with it: at 1 µM.
In experiment [8] the target is Protein kinase C eta type (Homo sapiens) (UniProt P24723). As to conditions: at 0.1 µM.
For experiment [9] the target is unchanged. As to conditions: at 1 µM.
The target of experiment [10] is Protein kinase C gamma type (Homo sapiens) (UniProt P05129). The note with it: at 0.1 µM.
Experiment [11] has the same target. As to conditions: at 1 µM.
The target of experiment [12] is T2, Protein kinase C iota type (Homo sapiens) (UniProt P41743).
T2 sequence (whole entry): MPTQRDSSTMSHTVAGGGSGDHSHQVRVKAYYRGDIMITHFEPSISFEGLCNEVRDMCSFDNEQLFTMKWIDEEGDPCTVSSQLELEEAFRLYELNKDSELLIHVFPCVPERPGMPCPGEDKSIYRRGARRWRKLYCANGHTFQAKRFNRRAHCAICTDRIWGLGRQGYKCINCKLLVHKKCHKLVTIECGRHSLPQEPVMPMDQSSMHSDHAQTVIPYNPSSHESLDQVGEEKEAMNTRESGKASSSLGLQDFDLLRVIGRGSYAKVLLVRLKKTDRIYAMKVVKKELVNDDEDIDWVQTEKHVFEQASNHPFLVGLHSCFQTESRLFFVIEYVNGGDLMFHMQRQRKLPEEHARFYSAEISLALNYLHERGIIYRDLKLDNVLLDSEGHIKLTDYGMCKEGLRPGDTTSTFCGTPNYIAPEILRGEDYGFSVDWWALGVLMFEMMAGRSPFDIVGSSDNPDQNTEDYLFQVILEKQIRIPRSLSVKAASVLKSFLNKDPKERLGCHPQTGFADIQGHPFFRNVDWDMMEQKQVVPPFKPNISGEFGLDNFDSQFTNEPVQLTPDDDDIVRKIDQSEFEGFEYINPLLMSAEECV
The note with it: at 0.1 µM.

The target of experiment [13] is T2, Protein kinase C iota type (Homo sapiens). As to conditions: at 1 µM.
Experiment [14] has as its target Protein kinase C theta type (Homo sapiens) (UniProt Q04759). As to conditions: at 0.1 µM.
Experiment [15] has the same target. As to conditions: at 1 µM.
Experiment [16] concerns the target Protein kinase C beta type (Homo sapiens) (UniProt P05771). The note with it: at 0.1 µM. This is another data set of the same source.
For experiment [17] the target is unchanged. As to conditions: at 1 µM. This is another data set of the same source.
The target in experiment [18] is T3, Serine/threonine-protein kinase D1 (Homo sapiens) (UniProt Q15139).
T3 sequence (whole entry): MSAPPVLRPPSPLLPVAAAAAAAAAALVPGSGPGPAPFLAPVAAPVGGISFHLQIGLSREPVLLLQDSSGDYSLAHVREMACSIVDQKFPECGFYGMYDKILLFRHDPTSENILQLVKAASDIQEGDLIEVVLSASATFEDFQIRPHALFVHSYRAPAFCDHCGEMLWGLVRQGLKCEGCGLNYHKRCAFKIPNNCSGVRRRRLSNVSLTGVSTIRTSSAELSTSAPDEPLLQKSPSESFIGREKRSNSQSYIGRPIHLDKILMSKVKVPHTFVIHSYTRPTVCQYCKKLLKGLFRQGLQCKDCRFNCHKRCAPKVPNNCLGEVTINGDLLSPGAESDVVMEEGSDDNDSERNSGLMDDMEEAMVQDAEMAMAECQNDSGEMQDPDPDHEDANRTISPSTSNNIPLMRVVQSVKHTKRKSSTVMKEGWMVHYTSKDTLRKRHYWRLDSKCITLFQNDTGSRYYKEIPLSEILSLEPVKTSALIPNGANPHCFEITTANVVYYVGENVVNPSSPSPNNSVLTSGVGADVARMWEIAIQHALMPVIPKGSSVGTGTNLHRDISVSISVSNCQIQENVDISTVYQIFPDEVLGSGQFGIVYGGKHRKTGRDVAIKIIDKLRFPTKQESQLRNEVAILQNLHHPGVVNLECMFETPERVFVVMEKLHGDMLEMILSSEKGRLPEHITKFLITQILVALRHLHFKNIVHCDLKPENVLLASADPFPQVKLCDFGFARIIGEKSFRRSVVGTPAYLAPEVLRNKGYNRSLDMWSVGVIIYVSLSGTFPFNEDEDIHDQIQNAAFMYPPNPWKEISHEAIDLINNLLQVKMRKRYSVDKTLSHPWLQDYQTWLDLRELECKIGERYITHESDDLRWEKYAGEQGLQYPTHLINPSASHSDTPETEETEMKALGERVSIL
As to conditions: at 0.1 µM.

The target in experiment [19] is T3, Serine/threonine-protein kinase D1 (Homo sapiens). As to conditions: at 1 µM.
For experiment [20], the target named is T4, Serine/threonine-protein kinase D2 (Homo sapiens) (UniProt Q9BZL6).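 Note: reported percent inhibition values are means, part of the GSK PKIS kinase panel screen.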
T4 sequence (whole entry): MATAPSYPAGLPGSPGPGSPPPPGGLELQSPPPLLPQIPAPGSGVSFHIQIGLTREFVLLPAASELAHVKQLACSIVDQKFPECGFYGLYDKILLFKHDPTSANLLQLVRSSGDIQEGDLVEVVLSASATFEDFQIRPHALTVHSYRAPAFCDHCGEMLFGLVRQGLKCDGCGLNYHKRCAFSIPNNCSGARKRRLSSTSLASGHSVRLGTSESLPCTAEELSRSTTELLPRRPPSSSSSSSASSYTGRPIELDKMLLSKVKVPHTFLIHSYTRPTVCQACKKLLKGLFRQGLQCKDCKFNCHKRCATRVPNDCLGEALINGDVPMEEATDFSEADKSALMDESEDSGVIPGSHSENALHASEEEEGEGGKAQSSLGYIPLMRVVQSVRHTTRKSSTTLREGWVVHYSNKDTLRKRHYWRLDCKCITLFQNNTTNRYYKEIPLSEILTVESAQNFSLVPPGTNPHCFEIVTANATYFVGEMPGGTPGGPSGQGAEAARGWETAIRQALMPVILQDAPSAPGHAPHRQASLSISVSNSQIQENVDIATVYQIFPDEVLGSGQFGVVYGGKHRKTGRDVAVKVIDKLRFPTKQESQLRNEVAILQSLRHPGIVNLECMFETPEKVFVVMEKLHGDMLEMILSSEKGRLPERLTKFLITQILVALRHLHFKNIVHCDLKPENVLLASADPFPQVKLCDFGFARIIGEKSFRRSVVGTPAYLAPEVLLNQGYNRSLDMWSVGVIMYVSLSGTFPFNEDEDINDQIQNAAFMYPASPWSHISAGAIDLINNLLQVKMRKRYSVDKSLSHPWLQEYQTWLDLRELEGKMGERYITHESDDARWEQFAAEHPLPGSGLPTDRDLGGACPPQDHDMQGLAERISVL
As to conditions: at 0.1 µM.

Chain of Protein kinase C eta type (Homo sapiens) (P24723 whole entry): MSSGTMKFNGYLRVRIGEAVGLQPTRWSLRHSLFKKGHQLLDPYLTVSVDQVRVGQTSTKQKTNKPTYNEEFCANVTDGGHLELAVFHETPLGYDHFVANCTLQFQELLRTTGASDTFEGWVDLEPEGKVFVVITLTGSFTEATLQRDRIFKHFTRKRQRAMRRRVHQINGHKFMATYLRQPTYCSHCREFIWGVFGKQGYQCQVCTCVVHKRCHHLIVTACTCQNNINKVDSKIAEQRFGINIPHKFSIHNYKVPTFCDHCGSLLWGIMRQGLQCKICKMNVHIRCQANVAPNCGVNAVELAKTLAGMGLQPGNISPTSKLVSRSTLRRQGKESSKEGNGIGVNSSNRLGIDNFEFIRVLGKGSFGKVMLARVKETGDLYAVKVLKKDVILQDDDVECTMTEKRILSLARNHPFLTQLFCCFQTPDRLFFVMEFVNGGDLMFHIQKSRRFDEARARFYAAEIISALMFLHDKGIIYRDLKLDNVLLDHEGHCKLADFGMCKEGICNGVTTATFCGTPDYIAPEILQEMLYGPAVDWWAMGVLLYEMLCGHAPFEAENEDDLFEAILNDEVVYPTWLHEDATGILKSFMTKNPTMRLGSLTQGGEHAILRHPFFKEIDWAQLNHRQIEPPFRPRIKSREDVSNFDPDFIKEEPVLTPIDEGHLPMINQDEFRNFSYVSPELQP
Chain of Protein kinase C beta type (Homo sapiens) (P05771 2-671 limits assumed): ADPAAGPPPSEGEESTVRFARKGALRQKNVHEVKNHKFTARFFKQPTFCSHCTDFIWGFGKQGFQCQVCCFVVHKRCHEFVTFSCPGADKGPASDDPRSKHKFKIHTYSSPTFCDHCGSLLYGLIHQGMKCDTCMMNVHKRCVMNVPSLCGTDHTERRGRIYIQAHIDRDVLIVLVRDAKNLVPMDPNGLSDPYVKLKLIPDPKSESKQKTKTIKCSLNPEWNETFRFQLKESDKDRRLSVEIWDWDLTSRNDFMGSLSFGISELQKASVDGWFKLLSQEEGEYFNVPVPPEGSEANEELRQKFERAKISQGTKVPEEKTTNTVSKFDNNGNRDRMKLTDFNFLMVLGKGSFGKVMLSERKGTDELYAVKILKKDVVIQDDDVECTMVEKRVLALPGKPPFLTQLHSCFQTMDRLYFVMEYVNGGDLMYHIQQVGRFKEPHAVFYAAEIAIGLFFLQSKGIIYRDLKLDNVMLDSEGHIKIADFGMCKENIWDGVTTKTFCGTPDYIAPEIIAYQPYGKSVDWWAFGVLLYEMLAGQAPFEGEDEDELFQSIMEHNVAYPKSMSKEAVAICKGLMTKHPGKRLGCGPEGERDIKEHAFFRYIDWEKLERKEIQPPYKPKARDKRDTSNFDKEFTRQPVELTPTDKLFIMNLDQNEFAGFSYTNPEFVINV
Chain of Protein kinase C theta type (Homo sapiens) (Q04759 whole entry, looked up): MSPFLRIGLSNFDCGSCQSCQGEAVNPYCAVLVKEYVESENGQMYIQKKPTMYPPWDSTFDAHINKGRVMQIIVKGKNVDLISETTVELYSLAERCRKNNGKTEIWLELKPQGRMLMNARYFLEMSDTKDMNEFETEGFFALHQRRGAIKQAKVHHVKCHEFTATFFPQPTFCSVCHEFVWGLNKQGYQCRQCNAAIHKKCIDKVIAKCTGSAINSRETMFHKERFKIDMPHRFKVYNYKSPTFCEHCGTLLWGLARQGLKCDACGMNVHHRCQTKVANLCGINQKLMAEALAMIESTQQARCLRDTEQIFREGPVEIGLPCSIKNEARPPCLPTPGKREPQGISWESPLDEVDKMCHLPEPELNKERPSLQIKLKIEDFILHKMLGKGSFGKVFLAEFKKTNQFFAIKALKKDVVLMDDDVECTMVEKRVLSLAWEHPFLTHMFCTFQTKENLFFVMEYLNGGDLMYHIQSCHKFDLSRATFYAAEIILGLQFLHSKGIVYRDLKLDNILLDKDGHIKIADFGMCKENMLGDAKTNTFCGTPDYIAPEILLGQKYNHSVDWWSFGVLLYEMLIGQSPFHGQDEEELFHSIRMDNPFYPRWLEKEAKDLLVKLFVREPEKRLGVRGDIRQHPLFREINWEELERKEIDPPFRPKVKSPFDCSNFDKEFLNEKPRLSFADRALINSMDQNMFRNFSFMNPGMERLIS

As to `Nc1ncc(-c2cccc(S(N)(=O)=O)c2)c2scc(-c3ccc(F)c(Cl)c3)c12`, the inhibition in experiment [1] is 1.01%; in [2], 3.02%; in experiment [3] it was 3.59%; in experiment [4], -0.67%; in [5] it was 2.74%; in [6] it was -0.08%. For the same compound, the inhibition in [7] is 0.9%; in [8] it was 4.76%; in [9], 6.59%; in experiment [10], -0.92%; in experiment [11] it was 2.77%; in experiment [12], 1.76%. For the same compound, the inhibition in [13] was 2.27%; in experiment [14], 1.73%; in [15] it was 2.11%; in [16], 0.92%; in experiment [17] it was 1.52%; in experiment [18], 6.59%. For the same compound, the values for the inhibition in experiment [19] and in experiment [20] were 35% and 8.43%, respectively.
With `CC(=O)NCc1cccc(C#Cc2cncnc2Nc2ccc(OCc3cccc(F)c3)c(Cl)c2)c1`, the inhibition is 0.04% in experiment [1]; 0.53% in [2]; 0.58% in experiment [3]; 0.2% in experiment [4]; 1.17% in experiment [5]; -0.24% in experiment [6]. Further, the inhibition in experiment [7] is 3.27%; in experiment [8], 1.39%; in [9], 3.4%; in experiment [10], -0.73%; in experiment [11], 1.3%; in experiment [12], 0.84%. Further, the inhibition is 0.45% in [13]; 0.15% in experiment [14]; -0.29% in [15]; 0.7% in experiment [16]; 0.37% in experiment [17]; 3.28% in experiment [18]. Also, the inhibition in [19] stood at 2.11%; in experiment [20], 0.45%.
Regarding `COc1cc2ncn(-c3cc(OCc4ccccc4C(F)(F)F)c(C(=O)N(C)C)s3)c2cc1OC`, the inhibition was 1.17% in experiment [1]; 0.88% in experiment [2]; 0.93% in experiment [3]; -0.03% in experiment [4]; 0.21% in experiment [5]; 0.35% in [6]. The inhibition is -0.32% in experiment [7]; 1.66% in experiment [8]; 0.73% in experiment [9]; -1.33% in experiment [10]; 0.13% in experiment [11]; -0.68% in experiment [12]. Besides, the inhibition was -2.2% in experiment [13]; 0.14% in [14]; -0.71% in experiment [15]; 0.03% in experiment [16]; 0.09% in experiment [17]; 0.6% in [18]. In addition, the inhibition was 1.47% in [19] and 1.09% in experiment [20].
Turning to `Nc1nc(-c2cccc(Cl)c2)c(-c2ccc3ncccc3n2)s1`, the inhibition came out at 0.49% in [1]; 2.34% in experiment [2]; 4.12% in [3]; 1.05% in [4]; 1.4% in [5]; 2.33% in [6]. Besides, the inhibition in [7] amounted to 4.87%; in experiment [8], 5.47%; in experiment [9], 7.42%; in experiment [10], 1.18%; in experiment [11], 6.65%; in experiment [12], 2.71%. Moreover, the inhibition in experiment [13] amounted to 1.25%; in [14] it was 4.95%; in experiment [15], 5.67%; in [16], 2.82%; in [17] it was 2.11%; in experiment [18] it was 5.85%. Moreover, the inhibition worked out at 35% in [19] and 7.33% in experiment [20].
Take `CN1CCC(n2cnc(-c3ccc(F)cc3)c2-c2ccnc(Nc3ccccc3)n2)CC1`: the inhibition in experiment [1] came to 3.8%; in [2], 2.92%; in experiment [3], 16.7%; in experiment [4] it was 19.4%; in experiment [5] it was 65.2%; in [6], 16.1%. Besides, the inhibition amounted to 51% in [7]; 2.14% in [8]; 2.72% in experiment [9]; 5.68% in experiment [10]; 33.8% in [11]; 1.53% in experiment [12]. Besides, the inhibition came to 1.32% in [13]; 1.16% in [14]; 4.03% in experiment [15]; 27.4% in [16]; 66.5% in experiment [17]; 5.32% in [18]. For the same compound, the inhibition in experiment [19] came to 39.6%; in experiment [20], 7.44%.
Turning to `CCn1c(-c2nonc2N)nc2cnc(Oc3cccc(NC(=O)c4ccc(N(C)C)cc4)c3)cc21`, the inhibition stood at 1.22% in [1]; 19.6% in experiment [2]; 70.5% in [3]; 0.56% in experiment [4]; 7.8% in [5]; 16.7% in experiment [6]. Besides, the inhibition in [7] is 53.6%; in [8], 43.6%; in [9], 88%; in experiment [10], 3.96%; in experiment [11], 28.3%; in experiment [12], 6.04%. The inhibition in experiment [13] stood at 45%; in experiment [14], 5.55%; in [15] it was 32.3%; in experiment [16], 4.27%; in experiment [17], 21.8%; in [18], 1.61%. Further, the figures for the inhibition in experiment [19] and in experiment [20] were 4.29% and 1.81%, respectively.
